Cruzain Triton: qHTS Assay for Promiscuous and Specific Inhibitors of Cruzain (with detergent); Cruzipain (Trypanosoma cruzi), P25779; purified cruzain, Z-FR-AMC fluorescence, 0.01% Triton; Potency, µM, inactives show max response, negative = inhibition, hits mostly inhibitors; 200,000 tested, 0.43% active; AID 1478, 2009;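 further: plate controls were neutral wells for no effect and buffer without enzyme for full effect; nearly all actives have a fitted effect of over 40% in size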
Target sequence (P25779 123-467 limits assumed): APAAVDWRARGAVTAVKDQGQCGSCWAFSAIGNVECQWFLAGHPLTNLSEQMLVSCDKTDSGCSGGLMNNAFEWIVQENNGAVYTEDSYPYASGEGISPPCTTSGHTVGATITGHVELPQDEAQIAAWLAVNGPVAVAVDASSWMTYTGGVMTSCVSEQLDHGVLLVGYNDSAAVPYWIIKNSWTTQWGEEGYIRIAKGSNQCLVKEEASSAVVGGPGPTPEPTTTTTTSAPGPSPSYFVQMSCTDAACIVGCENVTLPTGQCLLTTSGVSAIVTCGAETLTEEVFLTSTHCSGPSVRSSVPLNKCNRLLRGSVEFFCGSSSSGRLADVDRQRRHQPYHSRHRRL
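Cruzain (1.5 nM) preincubated 15 min at RT with compound in 100 mM sodium acetate pH 5.5, 5 mM DTT, 0.01% Triton X-100. Reaction started with 2 uM Z-FR-AMC; AMC fluorescence (ex 360/em 450 nm) change over 60 s gave rate.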
Cruzain noTriton: qHTS Assay for Promiscuous and Specific Inhibitors of Cruzain (without detergent); Cruzipain (Trypanosoma cruzi), P25779; purified cruzain, Z-FR-AMC fluorescence, no detergent; AID 1476, 2009; 200,000 tested, 2.3% active; Potency, µM, inactives show max response, negative = inhibition, hits mostly inhibitors;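 further: plate controls were enzyme without inhibitor for no effect and buffer without enzyme for full effect; nearly all actives have a fitted effect of over 40% in size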
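Purified cruzain at 1.5 nM, pre-incubated 15 min with compound at room temperature in 100 mM sodium acetate pH 5.5, 5 mM DTT, 0.00005% Triton X-100. Reaction started with 2 uM Z-FR-AMC; AMC fluorescence increase over 60 s gives rate.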
* hit, by the source's call; u = inconclusive; ! = repeats disagree. Compounds with a hit are over-represented: about 2.5% of the library has one in this group of screens. The call rests on the fitted dose curve; in most records, active means well fitted curve in the direction sought with a large enough effect; inconclusive means small, poorly fitted or top-dose-only effect, or another doubt; inactive means no such curve, though single readings can be large; an effect the other way counts as inactive or inconclusive. Potency means the concentration at half of the fitted maximal effect.

SMILES | Cruzain Triton | Cruzain noTriton
Cc1ccc(OCCn2cc(/C=C3\C(=O)NN(c4ccccc4)C3=O)c3ccccc32)cc1 | -7% | 10µM*
c1cn2cc(CSC3CCCCC3)nc2s1 | -1% | -4%
CCSc1nnc([C@H](Cc2ccccc2)NC(=O)OC(C)(C)C)o1 | -8% | -4%
Cn1cc(/C=C(\C#N)C(=O)Nc2ncc(Cc3ccc(Cl)cc3)s2)c2ccccc21 | -4% | 7.9µM*
Cc1ccc(C)c(C(=O)c2c(N)c(-c3nc(-c4ccc5c(c4)OCO5)cs3)c3ccccn23)c1 | -2% | 5µM*
Cc1cc(C(=O)COC(=O)c2ccc(N)c([N+](=O)[O-])c2)c(C)n1-c1ccc2c(c1)OCO2 | -2% | 13µM*
O=C(Nc1ccccc1)N1CCC2(CC1)CCN(S(=O)(=O)c1ccccc1)CC2 | 1% | -2%
Cc1ccc(-n2nnc(-c3nc(-c4cccs4)no3)c2N)c(C)c1 | 2% | 4%
O=C(CCCn1c(=O)c2cccn2c2ccc(F)cc21)NCCc1ccccc1 | -1% | -11%
COc1cc2c(cc1OC)C(c1cc(OC)c(O)c(OC)c1)CC(=O)N2 (centres undefined) | 0% | -1%
COc1ccc(OC)c(CCNC(=O)c2cc3c(=O)n(C)c4ccccc4c3n2C)c1 | -3% | u
Cc1ccc(S(=O)(=O)O[C@@H]2[C@H]([C@@H]3COC(C)(C)O3)O[C@H]3OC(C)(C)O[C@@H]32)cc1 | 0% | 3%
Clc1nnc(N/N=C/c2ccccc2)c2ccccc12 | -7% | 4%
CCOC(=O)N1CCN(C(=O)CS(=O)(=O)c2cn(Cc3ccccc3C)c3ccccc23)CC1 | 1% | -4%
COc1ccc(C2=NN(c3nc(-c4ccccc4)c(CC(=O)O)s3)C(c3ccco3)C2)cc1 (centres undefined) | 16µM* | 13µM*
NC1(P(=O)(O)O)CCCCC1 | 2% | -3%
CCOC(=O)c1c(/N=C/C2=C(O)CC(C)(C)CC2=O)sc(C)c1C | -8% | u
COc1ccc(-c2cc(C(N)=O)nc(N3CCCCCC3)n2)cc1 | -4% | 32µM*
Cc1c(C)n(Cc2ccc(F)cc2)c2ccc(C(=O)Nc3ccc(Cl)cc3)cc12 | 3% | 25µM*
CCc1ccc(N2C(=O)N(CC(=O)C(C)(C)C)c3ccccc3S2(=O)=O)cc1 | 2% | -1%
COc1ccc(CCNC(=O)c2ccc3c(c2)N(Cc2ccc(C)cc2)CCS3)cc1OC | -4% | -2%
CN(C)CC[C@@H](C(=O)C(C)(C)C)c1ccccn1 | -4% | -1%
Nc1c(-c2nc(-c3ccc(F)cc3)cs2)c2ccccn2c1C(=O)c1ccc2c(c1)OCO2 | 1% | -29%
O=C(Oc1ccccc1)N1CCC2(CC1)CCN(c1ccncc1)CC2 | 2% | 9%
Cc1ccc(C)c(NC(=O)Cn2cc(S(=O)(=O)c3ccc(F)cc3)c(=O)c3cc(F)ccc32)c1 | 0% | -5%
SMILES | Cruzain Triton | Cruzain noTriton
COc1ccc(-c2onc(C)c2C)cc1S(=O)(=O)N(C)Cc1ccccc1 | 3% | 5%
CCc1nc2ccc(C(=O)NCCc3ccc(OC)c(OC)c3)cc2nc1CC | 1% | 23%
COc1ccc(N2CCN(C(=O)c3cnn(-c4ccc(OC)cc4)c3C3CCN(C(=O)OC(C)(C)C)CC3)CC2)cc1 | 0% | -4%
CC(C)n1cc(/C=N\NC(=O)c2cc3c(ccc4ccccc43)o2)c2ccccc21 | -19% | 5µM*
CC(C)(C)C(=O)NC(=S)Nc1cc(C(F)(F)F)ccc1N1CCOCC1 | -12% | -1%
Cc1cc(C(=O)CN2C(=O)NC3(CCCCC3C)C2=O)c(C)n1Cc1cccs1 (centres undefined) | -4% | 32µM*
Cc1cnc(CNc2nc(-c3ccccc3Cl)nc3ccccc23)cn1 | -3% | 3%
CN(C)c1ccc(/C=C/C(O)=C2/C(=O)N(C)C3(C)CC2c2ccccc2O3)cc1 (centres undefined) | -9% | 20µM*
CC1=Nc2cc(C(=O)NC3CCCCC3)ccc2Sc2ccc(Cl)cc21 | -5% | 25µM*
Cc1ccc(-c2csc(Cc3nc(-c4cc5ccccc5oc4=O)cs3)n2)cc1 | 2% | 6.3µM*
Cc1ccc(CCNC(=O)C2CCN(S(=O)(=O)c3ccc4c(ccn4C)c3)CC2)cc1 | -4% | -11%
CCOc1ccc(NC(=O)Cn2cc(S(=O)(=O)N3CCN(c4ccccc4F)CC3)c3ccccc3c2=O)cc1 | -2% | 16µM*
N/C(=N\O)c1cn([C@@H]2O[C@@H](CO)[C@H](O)[C@@H]2O)c2ncnc(NO)c12 | -1% | 1%
CC(C)C[C@@H](CC(=O)N[C@H](CC(=O)N[C@@H]1CCCC[C@H]1C(=O)N[C@H](CC(=O)N[C@@H](CCC(=O)O)CC(=O)O)Cc1ccccc1)C(C)C)NC(=O)[C@@H]1CCCC[C@H]1N | 2% | u
CN1CCc2nc(NC(=O)c3cccc(S(=O)(=O)N4CCc5ccccc54)c3)sc2C1 | -5% | 16µM*
C/C(=N\Nc1nc(-c2cc(C)ccc2C)cs1)c1cc2ccccc2oc1=O | u | 25µM*
CC(C)C(C(=O)Nc1nccs1)c1ccccc1 (centres undefined) | 1% | 7%
NC(=S)N/N=C/c1coc2c(ccc3ccccc32)c1=O | u | 0.63µM*
Cc1cccc2cc(C#N)c(SCC(=O)N3CC(=O)Nc4ccccc43)nc12 | -3% | 25µM*
Cc1cc(C(=O)CN2C(=O)NC(C)(c3ccccc3)C2=O)c(C)n1CC1CCCO1 (centres undefined) | -3% | 3%
O=C(O)c1nnsc1COCc1ccccc1 | 1% | 6%
COc1cc2c(cc1OC)C1N(CC2)C(=O)CCC12C(=O)CCCC2=O (centres undefined) | 8% | -13%
N#CCc1ccc(C(=O)c2ccccc2F)s1 | -3% | -1%
COc1ccccc1-c1noc(-c2ccccc2C(=O)Nc2cccnc2)n1 | 3% | 8%
CCc1ccc(S(=O)(=O)c2nnn(-c3cccc(C)c3)c2N)cc1 | -8% | -1%
SMILES | Cruzain Triton | Cruzain noTriton
Cc1ccc(C(=O)N2CCN(c3cccc(Cl)c3)CC2)cc1-n1c(C)nc2cccnc21 | -9% | u
CC(=O)Nc1ccc(Cl)c(C(N)=O)c1 | -1% | 5%
COc1cccc(CN2CC(O)=C(c3nc(-c4ccc(Cl)cc4)cs3)C2=N)c1 | -10% | 13µM*
CC(C)Cn1nnnc1S(=O)(=O)Cc1cccc(C#N)c1 | 3% | -1%
CC(=O)Nc1ccc(-c2csc(NC(=O)CCCc3cccs3)n2)cc1 | -6% | 10µM*
Cc1ccc2nc(N(Cc3cccnc3)C(=O)c3ccco3)sc2c1 | 1% | u
O=c1c2c(n3nnnc3n1Cc1ccccc1)-c1ccccc1CC21CCCC1 | 4% | 25µM*
COc1ccc(CCNC(=O)c2ccc3c(c2)c(C)c(C)n3Cc2ccccc2)c(OC)c1OC | 0% | u
COc1ccc(Cl)cc1NC(=O)CN(C)S(=O)(=O)c1ccc2c(c1)CCCN2C(C)=O | -4% | u
O=c1[nH]c2ccccc2nc1C(Cl)c1ccccc1 (centres undefined) | -2% | -15%
CC(=O)NCCNc1nc(-c2cccc(C#N)c2)nc2ccccc12 | 0% | -1%
COc1cccc(CNC(=O)c2ccc3c(c2)c(C)c(C)n3Cc2ccccc2)c1 | 1% | u
COc1cc2c(cc1OC)[C@@H]1C(=O)c3ccc4c(c3O[C@@H]1CO2)C=CC(C)(C)O4 | -6% | u
CCSc1nc2c([nH]c3ccccc32)c(=O)n1C | 4% | 13µM*
O=C1c2cccc3c(N4CCOCC4)c([N+](=O)[O-])cc(c23)C(=O)N1c1cccc2ccccc12 | -9% | 13µM*
Cc1csc(/N=C/c2ccc([N+](=O)[O-])cc2)n1 | 1% | 20µM*

Bioassay records: PubChem, National Center for Advancing Translational Sciences (NCATS)
